Compound activity deposited in PubChem BioAssay by several laboratories.
This is a sample that favours compounds with a hit; in the whole collection about 3.9% have one here.
BoNT F protease: blocks Botulinum neurotoxin F light chain protease. 360,000 compounds, 0.22% hits. Multiplex microsphere protease cleavage assay, flow cytometry. AID 588497. inhibition, % at 10 µM; in the data active = inhibition above about 35%, passing the limit was not always enough; inconclusive = no clear call, values can overlap the other calls; also: plate controls were buffer without enzyme for full effect and enzyme alone for no effect
VHR inh abs: inhibitors of human VHR1 phosphatase (DUSP3); P51452; recombinant VHR phosphatase, pNPP absorbance; inhibition, % at 13.3 µM; 290,000 compounds, 0.52% hits; in the data active = inhibition above about 50%
Target sequence (P51452 whole entry, looked up): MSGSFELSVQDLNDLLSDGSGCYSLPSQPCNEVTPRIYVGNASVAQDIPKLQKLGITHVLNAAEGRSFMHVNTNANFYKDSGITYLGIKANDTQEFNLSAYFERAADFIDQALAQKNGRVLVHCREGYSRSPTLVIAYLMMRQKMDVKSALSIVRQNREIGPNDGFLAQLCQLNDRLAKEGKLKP
Anthrax LF inh2: anthrax lethal factor protease inhibition; multiplex microsphere protease cleavage assay, LF; inhibition, % at 10 µM; 360,000 compounds, 0.12% hits; AID 588501; also: plate controls were buffer without enzyme for full effect and enzyme alone for no effect
SARS 3CLpro inh: SARS-CoV 3CLpro protease inhibition; P0C6X7; recombinant SARS-CoV 3CLpro, quenched FRET peptide cleavage; 290,000 compounds, 0.14% hits; inhibition, % at 6 µM; AID 1706; in the data active = inhibition above about 12%
BoNT A protease: inhibitors of Botulinum neurotoxin A light chain protease | multiplex microsphere protease substrate cleavage, flow cytometry | inhibition, % at 10 µM | 360,000 compounds, 0.17% hits; also: plate controls were buffer without enzyme for full effect and enzyme alone for no effect
Bead autofluor: flagged as autofluorescent in microsphere protease counterscreen | 360,000 compounds, 3.1% hits | compound autofluorescence counterscreen, microsphere flow cytometry; stronger effect = higher value | AID 624483 | fluorescence intensity (concentration not given with the values); in the data active = fluorescence intensity above about 16000; inconclusive = no clear call, values can overlap the other calls
* marks the source's active call; other numbers are inactive results; ? = inconclusive; · = no result shown. Rule as the data show it, unless noted: active = inhibition above about 30%; inconclusive = no clear call, values can overlap the other calls; inactive = below that.

SMILES	BoNT F protease	VHR inh abs	Anthrax LF inh2	SARS 3CLpro inh	BoNT A protease	Bead autofluor
O=C(c1cccs1)N1CCN(C(=O)C2CCCO2)CC1 (stereo not given)	-0.6	24.7	2.4	-7.2	-0.4	19685*
COc1cc(CNc2ccc(CNc3ncn[nH]3)cc2)cc(Cl)c1OCc1ccccc1	2.7	4.6	-2.3	1.6	-0.1	2029
COc1ccc(Cn2ccnc2SCC(=O)Nc2ccc(F)cc2F)cc1	-9.3	·	-5.1	·	-0.5	3524
COc1ccc(O)c(CN2CCCC(N3CCN(c4ccc(F)cc4)CC3)C2)c1 (stereo not given)	20.0	44.4	-4.4	-1.5	1.2	4107
O=C(CSc1ncccn1)NCc1ccccc1Cl	-3.6	31.2	-1.6	1.4	?	21734*
Cc1ccc(C)c(S(=O)(=O)NCc2ccc(C(=O)NCc3ccco3)cc2)c1	?	8.7	-4.2	-0.9	-0.3	3811
CCOc1ccc(NS(=O)(=O)c2ccc(C(=O)NCc3ccncc3)cc2)cc1	-231.7	·	-35.2	·	-175.5	42543*
Cc1ccccc1SCC(=O)Nc1ccc(N2CCOCC2)cc1	-10.9	12.4	-0.3	-2.8	0.3	3477
O=C(NCc1ccccc1F)Nc1ccc([N+](=O)[O-])cc1	-3.4	56.4*	-3.4	5.8	0.0	4300
Cc1c[n+]([O-])cc(C)c1[N+](=O)[O-]	5.2	·	-8.4	·	-0.7	4009
Cc1nc(-c2cccnc2)sc1C(N)=O	-9.0	32.9	-3.4	3.8	-2.2	16867*
COC(=O)Cc1c[nH]c2cccc(OCC(O)CN(Cc3ccc([N+](=O)[O-])cc3)C(C)(C)C)c12 (stereo not given)	-8.9	13.9	-5.5	4.9	-3.0	24016*
O=C1C2CCCCN2C(=O)N1CCN1CCN(c2ccc([N+](=O)[O-])cc2)CC1 (stereo not given)	-2.6	-7.3	5.1	2.3	0.0	2875
Cc1ccc(Cl)cc1NC(=O)COC(=O)c1ccc(N2CCCC2)c([N+](=O)[O-])c1	·	-2.5	·	-4.4	·	·
CC(=O)n1cc(C2C(=O)CC(C)(C)CC2=O)c2ccccc21	5.9	6.7	-2.1	-6.9	2.9	21921*
CCn1c(CCn2ccnc2C)n[nH]c1=S	5.9	-4.4	-9.3	4.2	?	18972*
CCCCc1nnc(SCCSc2nnc(CCCC)n2N)n1N	-1.3	1.4	-1.0	1.4	0.4	23554*
CC(=O)N1CCCc2cc(S(=O)(=O)NC(C(=O)NC(C)c3ccccc3)C(C)C)ccc21 (stereo not given)	-1.3	14.0	0.7	-10.0	-0.7	16474*
O=C(NCc1ccccc1Cl)C1=CC=CN2CCS(=O)(=O)N=C12	14.5	·	-9.1	·	-0.1	3021
O=C(O)CSc1nnc(Cn2c(=O)sc3ccccc32)n1-c1cccc(Cl)c1	7.0	16.6	-8.4	-5.3	7.1	20449*
Cc1cccc(OC(C)C(=O)N2CCN(Cc3ccc4c(c3)OCO4)CC2)c1 (stereo not given)	7.5	14.5	-1.5	-4.0	0.2	4399
COc1cccc(CNC(=O)CCCn2c(=S)[nH]c3cc4c(cc3c2=O)OCO4)c1	-0.3	16.6	1.7	1.2	-0.8	5427
CCN(Cc1ccccc1)Cc1c(C)[nH]c2c(C)c(C)ccc2c1=O	-3.8	10.5	-4.3	-0.6	?	20905*
COc1ccc(O)c(CN2CCN(C/C=C/c3ccccc3)CC2)c1	-3.1	21.1	-0.6	6.3	-1.2	24344*
COC(C(=O)N/N=C(\C)c1ccc(C)cc1)c1ccccc1 (stereo not given)	19.8	51.5*	7.9	0.3	2.6	3394
SMILES	BoNT F protease	VHR inh abs	Anthrax LF inh2	SARS 3CLpro inh	BoNT A protease	Bead autofluor
CC(=O)c1cccc(-c2ccnc3c2CC(C(=O)Nc2cccc(NS(C)(=O)=O)c2)O3)c1 (stereo not given)	-7.0	·	-4.0	·	-0.2	3590
O=C(NCc1ccccn1)c1ccc(Br)s1	-9.4	-2.4	-10.4	1.9	-4.7	17043*
O=C(Oc1ccc2c(c1)OCC2=O)c1ccc(Cl)cc1	?	13.3	6.1	-2.5	?	4242
COC(=O)NC1CSCC1OC(=O)CN1C(=O)c2ccccc2C1=O (stereo not given)	-2.5	8.3	-1.4	-4.5	-1.9	20984*
CCCCn1nnc(NC(=O)COc2ccc(Cl)c(C)c2)n1	-6.3	32.6	-5.8	7.3	-5.9	17759*
Cc1ccsc1C1Nc2ccc3ncccc3c2C2=C1C(=O)CCC2 (stereo not given)	0.5	21.4	1.2	-0.1	2.7	20032*
CC1(c2nnc(Cc3ccccc3)o2)CC(c2ccncc2)=NO1 (stereo not given)	-0.9	·	2.4	·	0.5	3568
